Results as given in the supplement of paper PMC7156485.
A number with no mark means an inactive call.

These compounds were tested on HCC1569 (assay: H1.0 immunofluorescence intensity relative to DMSO (% of DMSO); higher = stronger H1.0 induction, active = 140 or more). Conditions: concentration: 10 µM; 24 h.
Procedure, shortened: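 HCC1569 and TDF cells were seeded at 800 per well in 384-well plates in RPMI with 10% FBS and treated with compounds at 10 µM for 24 h at 37 °C, in triplicate. After fixation in 3.7% formaldehyde, cells were stained with a rabbit anti-H1.0 antibody, an AlexaFluor 647 secondary and DAPI, and six fields per well were imaged at ×10. H1.0 nuclear intensity or cell number is given as percent of the plate control, using the median of replicates, with HCC1569 values smoothed for positional effects.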
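Note: TDF is a line of transformed human dermal fibroblasts of mesenchymal origin.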

| Structure (SMILES) | H1.0 immunofluorescence intensity |
| --- | --- |
| COc1ccc(-c2cc(=O)c3c(O)cc(OC4OC(COC5OC(C)C(O)C(O)C5O)C(O)C(O)C4O)cc3o2)cc1O (stereo not given) [Diosmin] | 92 |
| CC1C(=O)OC2C(O)C34C5CC(C(C)(C)C)C36C(OC(=O)C6O)OC4(C(=O)O5)C12O (stereo not given) [Ginkgolide B] | 82.4 |
| O=C(O)c1cc(=O)c2c(Cl)cc(Cl)cc2[nH]1 [5,7-Dichlorokynurenic acid] | 95.9 |
| CCCn1cnc2c1c(=O)n(CCCCC(C)=O)c(=O)n2C [Propentofylline] | 100 |
| CC(NC(=O)CCc1nc(=O)c2ccccc2[nH]1)c1ccccc1 (stereo not given) | 105 |
| COc1cc(C(O)CO)ccc1OS(=O)(=O)[O-].[K+] (stereo not given) [MHPG sulfate potassium] | 121 |
| CC1=C(C)C(=O)C(CCCCC#CCCCC#CCO)=C(C)C1=O | 103 |
| CS(=O)(=O)O.Cc1ccc(N(CC2=NCCN2)c2cccc(O)c2)cc1 [Phentolamine mesylate] | 99.6 |
| CC(O)CCCC(O)C=CC1C(O)CC(=O)C1CC=CCCCC(=O)O [19(R)-Hydroxy-prostaglandin E2] | 92.1 |
| CCn1cc(C(=O)O)c(=O)c2ccc(Cc3ccccc3)nc21 [Amfonelic acid] | 95.4 |
| Cl.OC(CCN1CCCCC1)(c1ccccc1)C1CCCCC1 (stereo not given) [Trihexyphenidyl hydrochloride] | 75.4 |
| CCCCCC=CCC=CCCCCCCCC(=O)NCC(=O)O [N-Linoleoylglycine] | 103 |
| COc1cc2nc(N3CCN(C(=O)c4ccco4)CC3)nc(N)c2cc1OC.Cl [Prazosin hydrochloride] | 106 |
| CN1CCN(C2=Nc3ccccc3Oc3ccc(Cl)cc32)CC1.O=C(O)CCC(=O)O [Loxapine succinate] | 110 |
| CC1(C)OC2CC3C4CC(F)C5=CC(=O)C=CC5(C)C4(F)C(O)CC3(C)C2(C(=O)CO)O1 (stereo not given) [Fluocinolone acetonide] | 124 |
| COc1cc(O)c2c(c1)oc(=O)c1c3cc(O)c(O)cc3oc21 [Wedelolactone] | 91.6 |
| Cc1ccc(Cl)c(Nc2ccccc2C(=O)[O-])c1Cl.[Na+] [sodium 2-(2,6-dichloro-3-methylanilino)benzoate] | 102 |
| CCCCCC=CCC1OC1CC=CCC=CCCCC(=O)O (stereo not given) [11,12-Epoxyeicosatrienoic acid] | 97.7 |
| COc1cc2nccc(Oc3ccc(NC(=O)NC4CC4)c(Cl)c3)c2cc1C(N)=O | 122 |
| COc1cc2ncnc(Sc3nnc(C)s3)c2cc1OC | 160 (active) |

| Structure (SMILES) | H1.0 immunofluorescence intensity |
| --- | --- |
| Nc1ccc(CCNc2ncnc3c2ncn3C2OC(CO)C(O)C2O)cc1 (stereo not given) [N6-2-(4-Aminophenyl)ethyladenosine] | 94 |
| Cc1c[nH]c(C=C2C(=O)Nc3ccccc32)c1CCC(=O)O | 103 |
| CCCCCCCCCCCCCCCCOCC(COCC(F)(F)F)OP(=O)([O-])OC.[Li+] (stereo not given) | 92.3 |
| COCC(=O)OC1(CCN(C)CCCc2nc3ccccc3[nH]2)CCc2cc(F)ccc2C1C(C)C.Cl.Cl (stereo not given) [Mibefradil dihydrochloride] | 124 |
| CCCC(CCC)C(=O)NO [N-hydroxy-2-propylpentanamide] | 80.8 |
| CCCCCCCC(=O)OCC(CO)OC(=O)CCCCCCC (stereo not given) [1,2-Dioctanoyl-SN-glycerol] | 98.6 |
| Nc1nc(OCc2ccccc2)c2[nH]cnc2n1 [O6-benzylguanine] | 95.8 |
| NCC1OC(OC2C(N)CC(N)C(OC3OC(CO)C(O)C(N)C3O)C2O)C(N)CC1O (stereo not given) [Tobramycin (free base)] | 106 |
| COc1cc2c3cc1Oc1cc(ccc1O)CC1c4c(cc(OC)c(O)c4Oc4ccc(cc4)CC3N(C)CC2)CC[N+]1(C)C.Cl.[Cl-] (single isomer, unassigned; (+)) [(+)-Tubocuraraine chloride] | 99.2 |
| CN1C2CCC1CC(OC(c1ccccc1)c1ccccc1)C2.CS(=O)(=O)O (stereo not given) [Benztropine mesylate] | 97.7 |
| CCCCCCCCC=CCCCCCCCCOCC(COP(=O)([O-])OCC[N+](C)(C)C)OC(C)=O (stereo not given) | 98.3 |
| NC(=O)c1ccc(-c2nc(-c3ccc4c(c3)OCCO4)c(-c3ccccn3)[nH]2)cc1 [Casein Kinase I Inhibitor, D4476] | 127 |
| CCN(CC)C(C)C(=O)N1c2ccccc2Sc2ccccc21.Cl (stereo not drawn) [10-(alpha-Diethylaminopropionyl)-phenothiazine hydrochloride] | 85.9 |
| CCCCCCCCCCCCCCCCCCCCCCCC(=O)O [Tetracosanoic acid] | 104 |
| Cn1nc2c3c(cccc31)C(=O)c1ccccc1-2 [JNK Inhibitor,                    Negative Control] | 136 |
| Cl.Nc1cc(Nc2ccc(S(N)(=O)=O)cc2)ncn1 | 102 |
| CC(=O)Nc1ccc(NC(=S)NC(=O)c2ccc(C(C)(C)C)cc2)cc1 [p53 Activator (Tenovin-1)] | 153 (active) |
| CC1(C)C(=O)N(CCN2CCC(C(=O)c3ccc(F)cc3)CC2)c2ccccc21.Cl [LY-310,762 hydrochloride] | 95.7 |
| Cc1cc2nc(NCCCO)n(CC(=O)c3cc(C(C)(C)C)c(O)c(C(C)(C)C)c3)c2cc1C | 173 (active) |
| CCCCCCC=CCCCCCCCC(=O)O [9(Z)-Hexadecenoic acid] | 101 |
